The whole screen tested about 2,300 compounds, of which about 2,100 (91%) were called active.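 How the source made its calls: active means compounds raising the signal whose fitted half-maximal concentration is at or below their top tested dose (cut at about 25 µM in these data); inconclusive means flat fit at 30 to 70% activity, or a poor fit; inactive means the rest.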 So high a share suggests a set chosen from earlier hits. The list is a sample of the results. Entries that show only a call come without a potency. Potency and affinity values are given separately.
Assay: cytokine-free beta-cell viability effect – INS-1E rat cells, ATP luminescence, cherry pick, counter-screen for beta-cell apoptosis protection project, dose response (AID 463229)
Conditions: INS-1E rat beta cells, no cytokines, CellTiter-Glo ATP, 48 h; series mostly up to 26 µM

Row | SMILES | outcome
1 | CCCOc1ccc2c3c(c(=O)oc2c1OCCC)CCCC3 | inactive
2 | COc1ccc(/C=N/N2CCN(Cc3ccccc3)CC2)cc1 | inactive
3 | C/C(=N\Nc1nc(C)cc(-c2ccccc2)n1)c1ccccc1 | inactive
4 | C/C(=N\Nc1nc(C)cc(-c2ccccc2)n1)c1ccc(F)cc1 | inactive
5 | C=CC[C@@H](CC(=O)N(CCO)Cc1ccccc1)C(=O)N[C@H](COC(=O)[C@@H](CC=C)CC(=O)OC(C)(C)C)c1ccccc1 | inactive
6 | Cc1cc(C)n(-c2nc(NC(C)(C)C)nc(NC(C)(C)C)n2)n1 | inactive
7 | NNC(=S)Nc1ccc(OC(F)(F)F)cc1 | inactive
8 | COC(=O)c1sccc1S(=O)(=O)Nc1ccc(N2CCCCC2)cc1 | inactive
9 | COc1ccc(NC(=O)N(C)C[C@H]2Oc3c(NS(=O)(=O)c4ccc(F)cc4)cccc3C(=O)N([C@H](C)CO)C[C@@H]2C)cc1 | inactive
10 | c1ccc(-c2nnc(CSc3ccc4c(c3)OCCO4)o2)cc1 | inactive
11 | Fc1cccc(Cl)c1-c1nnc2ccc3ccccc3n12 | inactive
12 | Nc1ccc(Nc2ccccc2)cc1 | inactive
13 | CCN(CC)S(=O)(=O)c1cccc(NC(=O)c2cc(-c3cccs3)nn2-c2ccccc2)c1 | inactive
14 | Cc1ccc(S(=O)(=O)Nc2ccc(C(OC(=O)c3ccccc3[N+](=O)[O-])(C(F)(F)F)C(F)(F)F)cc2)cc1 | inactive
15 | c1ccc(N2CCN(CC3CCCCC3)CC2)cc1 | inactive
16 | CCCCOC(=O)c1ccc(NC(c2ccc(C)cc2)P(=O)(OC)OC)cc1 (stereo not given) | inactive
17 | COc1ccc(C2CC(c3cccc(C)c3)n3nc(N)nc3N2)cc1 (stereo not given) | inactive
18 | Cc1ccc(C2CC(c3cccc(C)c3)n3nc(N)nc3N2)cc1 (stereo not given) | inactive
19 | CCOC(=O)CSc1nc2c(c(=O)[nH]1)C(C)(CC)Cc1ccccc1-2 (stereo not given) | inactive
20 | O=C(O)c1ccc(/C=C2\SC(=S)N(Nc3ccccc3)C2=O)cc1 | inactive
21 | CN1N=C(C(C)(C)C)CSC1=Nc1ccccc1 | inactive
22 | CC(=O)c1c(C)n(CC(=O)NCc2ccco2)c2ccccc12 | inactive
23 | Cc1ccc(N2C(=O)CSC2c2cccnc2)c(Cl)c1 (stereo not given) | inactive
24 | CN(C)c1ccc(NC(=S)NC23CC4CC(CC(C4)C2)C3)cc1 | inactive
25 | COc1ccccc1NS(=O)(=O)c1cccc(NC(=O)c2[nH]c(C)c(C(C)=O)c2C)c1 | inactive
26 | O=C(CC1CC2CCC1C2)NCCc1ccc(Cl)cc1 (stereo not given) | inactive
27 | CNC(=S)N(Cc1cccs1)Cc1cc2cc(OC)c(OC)cc2[nH]c1=O | inactive
28 | CCN(CC)c1ccc(N=Cc2ccccc2[N+](=O)[O-])cc1 | inactive
29 | CC1CC(=O)N(c2ccc(Br)cc2)C(=O)C1 | inactive
30 | Cn1cccc1/C=N/NC(=O)Cc1cccs1 | inactive

Source: PubChem BioAssay AID463229 (Broad Institute, 2010)
